This passage reports outcome and AC50 results from PubChem BioAssay (EPA / NIEHS).

Values joined by “and” are separate entries in the source; they are usually repeats but may differ in a detail not shown here. Identical values can stand only once. Some structures have more than one record in an assay (separate samples or runs), and their calls can disagree. Active and inactive are the calls of the source. Rule for the calls: active = hit-call score of the fitted dose curve at least 0.9, where 1 is the maximum; inactive = score below 0.9.

The assay is described as follows: ATG_CRE_CIS: Attagene CIS-FACTORIAL HepG2 Assay for human cAMP Responsive Element (CRE) binding protein 3 (AID 2282926). Conditions: HepG2 CRE cis-reporter, Attagene multiplexed mRNA; actives raise or lower the signal. Here is the method:
ATG_CIS is a cell-based, multiplexed-readout assay that uses HepG2, a human liver cell line, with measurements taken at 24 hours after chemical dosing in a 24-well plate.ATG_CRE_CIS is one of 52 assay component(s) measured or calculated from the ATG_CIS assay. It is designed to make measurements of mRNA induction, a form of inducible reporter, as detected with fluorescence intensity signals by Reverse transcription polymerase chain reaction (RT-PCR) and Capillary electrophoresis technology.Data from the assay component ATG_CRE_CIS was analyzed into 1 assay endpoint. This assay endpoint, ATG_CRE_CIS, was analyzed with bidirectional fitting relative to DMSO as the negative control and baseline of activity. Using a type of inducible reporter, measures of mRNA for gain or loss-of-signal activity can be used to understand the reporter gene at the transcription factor-level as they relate to the gene CREB3. Furthermore, this assay endpoint can be referred to as a primary readout, because this assay has produced multiple assay endpoints where this one serves a reporter gene function. To generalize the intended target to other relatable targets, this assay endpoint is annotated to the dna binding intended target family, where the subfamily is basic leucine zipper.
Human liver HepG2 cells are transiently transfected with multiple reporter transcription units (MRTUs) in 6-well plates using FuGene 6 reagent (Roche; 3 ml FuGene/1 mg DNA). The MRTU constructs are regulated by a cis-regulating element (promoter). […] A major difference between the CIS and TRANS system is that in CIS activities of endogenous TFs are measured, whereas the TRANS assay evaluates changes in activities of exogenous, chimeric NR-Gal4 proteins. […] At the end of 24 hour incubation, total RNA was isolated using TriZol reagent (Invitrogen). The isolated RNA is then reverse-transcribed using oligo(dT) primer and Mo-MLV reverse transcriptase (Invitrogen) with DNAse I (Ambion) treatment for 30 min. The one-tenth of the produced cDNA was amplified by PCR using Taq DNA polymerase (Invitrogen) and two reporter sequence-specific primers. The PCR products were fluorescently labeled by primer extension with 6-arboxyfluorescein (6-FAM) 5'-labeled reporter sequence-specific primer (2 min at 95 C, 20 s at 68 C and 10 min at 72 C) and these products were digested with 5U of HpaI (New England Biolabs) for 2h at 37 C. The fragments were purified using Qiaquick PCR columns (Qiagen), analyzed on an ABI 3130xL genetic analyzer (Applied Biosystems) with peak positions identified by using a set of X-rhodamine (ROX)-labeled MapMarker1000 molecular weight standards (BioVentures). The raw capillary electrophoresis data was processed using Attagraph software (Attagene).
On to `O=C(O)C1(C(=O)Nc2ccc(Cl)cc2Cl)CC1`, for which the compound was called inactive.

With `c1ccc(Nc2ccccc2)cc1`, the compound was called inactive.

Regarding `COCCO`, the compound was classed as inactive.

As for `CC(=O)[C@H]1CC[C@H]2[C@@H]3CCC4=CC(=O)CC[C@]4(C)[C@H]3CC[C@]12C`, the compound was classed as inactive.

The AC50 is the midpoint of the concentration-response curve, whichever way the signal moves. As for `N#CSCSc1nc2ccccc2s1`, the call was inactive and the AC50 is 18.2 µM (active).

Regarding `CCOC(=O)C(C)Oc1ccc(Oc2nc3ccc(Cl)cc3o2)cc1` (stereo not given), the compound was classed as inactive.

In the case of `CC(=O)S[C@@H]1CC2=CC(=O)CC[C@]2(C)[C@H]2CC[C@@]3(C)[C@@H](CC[C@@]34CCC(=O)O4)[C@H]12`, the AC50 was 25.5 µM (active) and 17.9 µM (active) and 3.75 µM (active); the call was inactive.

`COC(=O)CSc1cc(N=c2sc(=O)n3n2CCCC3)c(F)cc1Cl`: the result was inactive.

For `CCCCCOC(=O)COc1cc(N2C(=O)C3=C(CCCC3)C2=O)c(F)cc1Cl`, the call was inactive.

With `COc1nc(C)nc(NC(=O)NS(=O)(=O)c2ccccc2OCCCl)n1`, the result was inactive.

Turning to `C[C@]12CC[C@@H]3c4ccc(O)cc4C[C@@H](CCCCCCCCCS(=O)CCCC(F)(F)C(F)(F)F)[C@H]3[C@@H]1CC[C@@H]2O` (stereo not given in full), the compound was called inactive.

As to `CN(C)C(=O)Nc1ccc(Cl)c(Cl)c1`, the result was inactive.

On to `CCN(Cc1c(F)cccc1Cl)c1c([N+](=O)[O-])cc(C(F)(F)F)cc1[N+](=O)[O-]`, for which the compound was classed as inactive.

For `CC(C)(C)[C@@H](O)[C@@H](Cc1ccc(Cl)cc1)n1cncn1`, the half-maximal activity concentration (AC50) was 13.5 µM (active).

`C=CCOC(Cn1ccnc1)c1ccc(Cl)cc1Cl` (stereo not given): the AC50 was 12.9 µM (active).

Turning to `C#CCOC(=O)[C@@H](C)Oc1ccc(Oc2ncc(Cl)cc2F)cc1`, the outcome was inactive.

For `CCSC(=O)N(CC(C)C)CC(C)C`, the outcome was inactive.

With `CCCOC(=O)NCCCN(C)C`, the call was inactive.

Take `CC(C)CCCCCCc1ccc(O)cc1`: the outcome was inactive; the AC50 is 17.3 µM (active) and 16.4 µM (active).

With `Cc1nn(C)c(Oc2ccccc2)c1C=NOCc1ccc(C(=O)OC(C)(C)C)cc1`, the AC50 was 0.0405 µM (active).

For the compound `O=C(Nc1ccc([N+](=O)[O-])cc1Cl)c1cc(Cl)ccc1O`, the AC50 is 0.506 µM (active).

For `CCOC(=O)[C@H](C)Oc1ccc(Oc2nc3ccc(Cl)cc3o2)cc1`, the result was inactive.

In the case of `CCCCC(CC)COC(=O)c1ccccc1C(=O)O` (stereo not given), the compound was called inactive.

Consider `O=C(O)c1ccccc1`, for which the call was inactive.

Consider `S=C(S)NCCNC(=S)S.[Mn+2].[S-]C([S-])=NCCN=C([S-])[S-].[Zn+2]`, for which the call was inactive; the half-maximal activity concentration (AC50) is 10.1 µM (active) and 9.92 µM (active).

Regarding `Oc1ccc(C(c2ccc(O)cc2)C(Cl)(Cl)Cl)cc1`, the result was inactive.

Consider `CCCCCCC(C)OC(=O)COc1nc(F)c(Cl)c(N)c1Cl` (stereo not given), for which the compound was classed as inactive.

`S=C([S-])NCCNC(=S)[S-].[Mn+2]`: the compound was classed as inactive.

Turning to `CCC(C)OC(=O)N1CCCCC1CCO` (stereo not given), the result was inactive.

In the case of `CCCCC(CC)CN1C(=O)C2C3C=CC(C3)C2C1=O` (stereo not given), the compound was called inactive.

In the case of `CC(C)(c1ccc(O)cc1)c1ccc(O)cc1`, the compound was classed as inactive; the AC50 is 64.3 µM (active) and 25.5 µM (active) and 22.7 µM (active).

In the case of `C[C@]12C[C@H](O)[C@H]3[C@@H](CCC4=CC(=O)CC[C@@]43C)[C@@H]1CC[C@@H]2C(=O)CO`, the result was inactive.

`COC(=O)c1ccccc1C(=O)O`: the result was inactive.

As to `CCCN(CCC)C(=O)SCC`, the result was inactive.

Regarding `CCOC(=O)COc1cc(-n2ncc(C(F)(F)F)c(C)c2=O)c(F)cc1Cl`, the result was inactive.
